S16 F2sN tox: cytotoxicity in S16 Pmp22-F2sN Schwann cells; S16 Pmp22-F2sN Schwann cells viability, CellTiter-Glo, 24 h; Potency, µM (titrated, usually from 57.5 µM), for inactives: at the top dose activity change, negative = cytotoxicity, usual class: cytotoxic; 43,000 compounds, 0.48% hits; AID 1508642; also: potency is read from the fitted curve at half-maximal effect; % is scaled to controls: 0 for no effect and ±100 for the full control effect; nearly all actives have a fitted effect of over 65% in size
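Viability was measured by CellTiter-Glo luminescence (15 min, room temperature). This followed 24 h at 37 °C of compound exposure (23 nL pin transfer) in S16 Pmp22-F2sN Schwann cells, 500-1,000 per well.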
PMP22 txn: PMP22 gene transcription modulation. S16 Pmp22-F2sN Schwann cells (luciferase reporters placed in the Pmp22 gene), FLuc/NLuc coincidence luminescence, 24 h. 43,000 compounds, 2% hits. Potency, µM (series often up to 57.5 µM), for the others: at the top dose activity change, negative = inhibition, most hits filed as inhibitors; active = clear falling dose curves in both reporters; inconclusive = both reporters move, but less clearly or upward; inactive = either reporter flat; the % is the NLuc reporter signal; also: potency is read from the fitted curve at half-maximal effect; % is scaled to controls: 0 for no effect and ±100 for the full control effect
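S16(c9) Schwann cells with FLuc/NLuc coincidence reporter in the Pmp22 3' UTR; compounds pin-transferred, 24 h at 37C. Dual-luciferase read: FLuc first, then NLuc after Stop&Glo, each 10 min at room temperature.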
GALK inh: inhibits human galactokinase. P51570. recombinant GALK, Kinase-Glo ATP luminescence, 1 h. Potency, µM (titrated, usually from 57.5 µM), for inactives: at the highest dose activity, negative = inhibition, hits mostly inhibitors. 44,000 tested, under 10 active;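 also: plate controls were full GALK reaction for no effect and reaction lacking GALK for full effect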
Target sequence (P51570 whole entry, looked up): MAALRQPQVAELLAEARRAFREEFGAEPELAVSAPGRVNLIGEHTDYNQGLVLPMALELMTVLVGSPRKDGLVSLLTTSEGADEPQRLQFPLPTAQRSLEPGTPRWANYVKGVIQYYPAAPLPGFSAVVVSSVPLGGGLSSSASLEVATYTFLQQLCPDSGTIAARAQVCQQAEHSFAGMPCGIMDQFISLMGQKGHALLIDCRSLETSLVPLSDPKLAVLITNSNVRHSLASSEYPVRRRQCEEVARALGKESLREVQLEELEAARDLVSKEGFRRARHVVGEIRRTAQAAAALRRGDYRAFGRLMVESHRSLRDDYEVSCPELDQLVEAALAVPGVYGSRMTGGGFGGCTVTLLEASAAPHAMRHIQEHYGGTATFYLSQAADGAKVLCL
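Reactions with and without enzyme served as controls. GALK at 5 nM phosphorylates 100 uM galactose using 35 uM ATP (HEPES pH 8.0, Mg2+) for 1 h at RT, with luminescence read 10 min after adding Kinase-Glo Plus.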
mTORC1 inh: inhibitors of mTORC1 signaling in Tsc2-/- p53-/- MEF cells | Tsc2-/- p53-/- MEF, phospho-rpS6 immunofluorescence/PI, 24 h | Potency, µM (top dose mostly 38.3 µM), inactives show at the top dose activity change, negative = inhibition, actives largely listed as inhibitors | 44,000 compounds, 0.78% hits | AID 493208;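 also: potency is read from the fitted curve at half-maximal effect; plate controls were DMSO for no effect and rapamycin for full effect; nearly all actives have a fitted effect of over 50% in size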
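Compounds act on Tsc2-/-, p53-/- fibroblasts carrying an empty vector for 24 h before fixation and dual staining for phospho-S6 and DNA (propidium iodide). Values are percentages of cells above a rapamycin-defined pS6/PI threshold.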
PTAP-TSG101 blk: TSG101-PTAP interaction inhibition, HIV-1 budding | Fluorescence polarization, FITC-PTAP peptide/Tsg101, 20 min | 44,000 tested, under 10 active | Potency, µM (titrated, usually from 115 µM), actives largely listed as inhibitors; also: potency is read from the fitted curve at half-maximal effect; 0% is about no effect
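The Tsg101 binding domain, at 10 uM final, is mixed with compound and a FITC peptide bearing the PTAP motif (50 nM final). After 20 min at r.t., polarization is measured; actives defined by CRC class, efficacy cut-off 60% inhibition.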
* marks the source's active call; other numbers are inactive results. Compounds with a hit are over-represented: about 2.8% of the library has one in this group of screens. Unless noted, calls follow the shape of the dose curve; as a rule, active = well fitted curve in the direction sought with a large enough effect; inconclusive = small, poorly fitted or top-dose-only effect, or another doubt; inactive = no such curve, though single readings can be large; an effect the other way counts as inactive or inconclusive.

How did Cc1ccc(O)c(NC(=O)CCS(=O)(=O)c2nc(-c3cccs3)cc(C(F)(F)F)n2)c1 do in these assays?
S16 F2sN tox: inconclusive; PMP22 txn: inconclusive; GALK inh: -6%; mTORC1 inh: inconclusive; PTAP-TSG101 blk: inactive

How did CCOc1ccc(NC(=O)Cn2c(=O)n(CCCCCC(=O)NCc3ccccc3)c(=O)c3sccc32)cc1 do in these assays?
S16 F2sN tox: 20µM*; PMP22 txn: inconclusive; GALK inh: 6%; mTORC1 inh: inconclusive; PTAP-TSG101 blk: inactive

Results for COc1cc(CN2CCc3nc(N4CCN(c5ccccn5)CC4)ncc3C2)cc(OC)c1OC ?
S16 F2sN tox: 11µM*; PMP22 txn: 8.9µM*; GALK inh: 3%; mTORC1 inh: 0%; PTAP-TSG101 blk: inactive

How did CCc1nnc(NC(=O)c2nc(S(=O)(=O)Cc3cccc(C)c3)ncc2Cl)s1 do in these assays?
S16 F2sN tox: inconclusive; PMP22 txn: 9.5µM*; GALK inh: 2%; mTORC1 inh: 12µM*; PTAP-TSG101 blk: inactive

Results for O=C(Cn1c(=O)n(-c2ccc(Cl)cc2)c(=O)c2c3c(sc21)CCC3)c1ccc(F)cc1 ?
S16 F2sN tox: -3%; PMP22 txn: -14%; GALK inh: 6%; mTORC1 inh: -8%; PTAP-TSG101 blk: inactive

What do the screens show for `Cc1ccc(-c2cn3c(n2)sc2cc(C(=O)NCCCN4CCCCC4)ccc23)cc1`?
S16 F2sN tox: 4µM*; PMP22 txn: 8.9µM*; GALK inh: 1%; mTORC1 inh: 7%; PTAP-TSG101 blk: inactive

How did COc1ccccc1-c1c(C)nn2c(N3CCN(c4ccc(Cl)cc4)CC3)cc(C)nc12 do in these assays?
S16 F2sN tox: -3%; PMP22 txn: -23%; GALK inh: 0%; mTORC1 inh: 5%; PTAP-TSG101 blk: inactive

What do the screens show for `CC(C(=O)NCc1cccc(Br)c1)n1ncn2cccc2c1=O` (configuration not stated)?
S16 F2sN tox: 0%; PMP22 txn: 4%; GALK inh: 2%; mTORC1 inh: 0.58µM*; PTAP-TSG101 blk: inactive

How did Cc1cn2c(=O)cc(COC(=O)c3ccc(NC(=O)COc4ccc(C)c(C)c4)cc3)nc2s1 do in these assays?
S16 F2sN tox: 5%; PMP22 txn: -1%; GALK inh: -4%; mTORC1 inh: 17%; PTAP-TSG101 blk: inactive

Results for Cc1cc(-c2ccc(S(=O)(=O)Nc3cccc(C)c3C)s2)on1 ?
S16 F2sN tox: inconclusive; PMP22 txn: 10µM*; GALK inh: 1%; mTORC1 inh: inconclusive; PTAP-TSG101 blk: inactive

How did CCc1ccc(S(=O)(=O)c2nnn3c2nc(Nc2ccc(NC(C)=O)cc2)c2sccc23)cc1 do in these assays?
S16 F2sN tox: 11%; PMP22 txn: 11µM*; GALK inh: inconclusive; mTORC1 inh: 1%; PTAP-TSG101 blk: inactive

What do the screens show for `CC(C)(C)OC(=O)N1CCC(c2c(C(=O)NCCN3CCC(Cc4ccccc4)CC3)cnn2-c2cccc(Cl)c2)CC1`?
S16 F2sN tox: 25µM*; PMP22 txn: inconclusive; GALK inh: 3%; mTORC1 inh: 15µM*; PTAP-TSG101 blk: inactive

How did Cc1ccc(NC(=O)c2c3c(nc4ccccc24)C(=O)N(C2CCCCC2)C3)cc1F do in these assays?
S16 F2sN tox: -2%; PMP22 txn: inconclusive; GALK inh: 5%; mTORC1 inh: 1%; PTAP-TSG101 blk: inactive

What do the screens show for `COC(=O)c1ccc(Nc2nnc(-c3ccc(C)c(S(=O)(=O)N4CCN(C)CC4)c3)c3ccccc23)cc1`?
S16 F2sN tox: inconclusive; PMP22 txn: -44%; GALK inh: -1%; mTORC1 inh: 21µM*; PTAP-TSG101 blk: inactive

What do the screens show for `CN1CCc2c(sc(NC(=O)CSc3ccccc3)c2-c2nc3ccccc3s2)C1`?
S16 F2sN tox: 2%; PMP22 txn: inconclusive; GALK inh: 0%; mTORC1 inh: inconclusive; PTAP-TSG101 blk: inactive

What do the screens show for `COc1ccc(NC(=O)Cn2c(=O)n(CCCC(=O)NCc3ccccc3OC)c(=O)c3ccccc32)cc1Cl`?
S16 F2sN tox: 21%; PMP22 txn: inconclusive; GALK inh: -5%; mTORC1 inh: inconclusive; PTAP-TSG101 blk: inactive
